Screens deposited in PubChem BioAssay by National Center for Advancing Translational Sciences (NCATS).
Rows were chosen to be rich in hits. Some 12% of all compounds tested hit in one or more screens of this group.
Shiga inhibitor = Shiga toxin inhibition | inhibition, % at 38.7 µM | 9.2% of 290,000 active | Vero cells, Shiga toxin protein synthesis inhibition reporter; in the data active = inhibition mostly above about 28%, no sharp cut-off; inactive = mostly below about 43%; note: 0% is about no effect
Sm TGR block = S. mansoni TGR enzyme inhibition. AID 485364. 3% of 360,000 active. Potency, µM (top dose mostly 114 µM), without a hit: at the top dose activity change, negative = inhibition, most hits filed as inhibitors. Q962Y6. purified TGR, DTNB reduction, TNB absorbance 405 nm; active = well fitted inhibition curve with a large enough effect; inconclusive = small, poorly fitted or top-dose-only effect; inactive = no such curve, though single readings can be large or run the other way; note: potency is the fitted concentration of half-maximal effect; % is set by controls: 0 for no effect and ±100 for the full control effect; nearly all actives have a fitted effect of over 60% in size
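TGR 20 nM + NADPH 100 uM (dispensed conc.), cpd preinc 15 min RT; start with NADPH (500 uM addition) then DTNB (15 mM addition). Kinetic TNB absorbance, 405 nm filter. Four-parameter Hill fit across titration.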
CHX counter = affects cycloheximide protein synthesis inhibition readout, counter-screen; cell reporter, cycloheximide protein synthesis inhibition counterscreen; max response, %; 12% of 300,000 active; AID 2314; in the data active = max response mostly above about 13%, no sharp cut-off; inactive = mostly below about 14%; note: read at 38.3 µM for the half of the compounds with a filed dose; 0% is about no effect
FMDV inh = foot and mouth disease virus antiviral activity; FMDV antiviral cell-based qHTS; Potency, µM (titrated, usually from 57.9 µM), without a hit: top-dose activity change, negative = inhibition, actives largely listed as inhibitors; 1.2% of 410,000 active; AID 1159524; calls by dose curve; tested in HEK293T cells; note: read-out not given here; potency is the fitted concentration of half-maximal effect; % is set by controls: 0 for no effect and ±100 for the full control effect; nearly all actives have a fitted effect of over 45% in size
Active calls of the source: *.

How did CCN(Cc1ccccc1)c1ccc(/C=N/N2CCOCC2)cc1 do in these assays?
Shiga inhibitor: 28.0*; Sm TGR block: -9.0%; CHX counter: 36.4*; FMDV inh: 18.9%

Results for COc1ccc(-c2nnc(SCC(=O)/C(C#N)=C(\C)N)o2)cc1 ?
Shiga inhibitor: 107.1*; Sm TGR block: 5.3%; CHX counter: 38.1*; FMDV inh: -32.0%

What do the screens show for `COC(=O)c1ccc(N2CCN(c3ccccc3)CC2)c(N)c1`?
Shiga inhibitor: 35.9; Sm TGR block: 4.9%; CHX counter: 16.4*; FMDV inh: 22.0%

What do the screens show for `CCOC(=O)C1=C(C)N=c2s/c(=C/c3ccc(OCC(=O)O)cc3)c(=O)n2C1c1cc(OC)c(OC)c(OC)c1` (stereo not drawn)?
Sm TGR block: 2.1%; CHX counter: -1.3; FMDV inh: 0.0%

What do the screens show for `Cc1cccc(Cn2c(SCc3ccc(C(=O)N4CCCCCC4)cc3)nc3ccncc32)c1`?
Shiga inhibitor: 8.1; Sm TGR block: -9.7%; CHX counter: 19.0; FMDV inh: -24.3%

How did CN(C)c1ccnc2sc3c(=O)n(-c4ccccc4)cnc3c12 do in these assays?
Shiga inhibitor: 18.6; Sm TGR block: -9.1%; CHX counter: 12.0*; FMDV inh: 0.6%

Results for COc1cc(OC)cc(C(=O)Nc2ccc(-n3cnnn3)c(C)c2)c1 ?
Shiga inhibitor: 29.6*; Sm TGR block: 9.5%; CHX counter: 22.0*

How did Cc1ccc(C(=O)COC(=O)c2cccc(NC(=O)c3ccc(Cl)cc3Cl)c2)cc1 do in these assays?
Sm TGR block: 3.2%; FMDV inh: -17.6%

Results for Cc1ccc2nc(-c3ccc(SCC(=O)O)nc3)[nH]c2c1 ?
Shiga inhibitor: 27.0; Sm TGR block: 5.2%; CHX counter: 24.0; FMDV inh: 15.5%

How did COc1ccccc1N1CCN(C(=O)c2ccc3c(c2)N(Cc2ccccc2)C(=O)c2ccccc2S3(=O)=O)CC1 do in these assays?
Sm TGR block: 3.6%; FMDV inh: 4.0%

What do the screens show for `O=C1C2C3C=CC(CNS(=O)(=O)c4ccccc4[N+](=O)[O-])(O3)C2C(=O)N1c1ccccc1` (stereo not drawn)?
Shiga inhibitor: 11.9; Sm TGR block: 3.16µM*; CHX counter: -2.9; FMDV inh: -12.7%

Results for COc1ccc(NC(=O)CSC2CCCCC2)cc1 ?
Shiga inhibitor: 153.2*; Sm TGR block: -7.8%; CHX counter: 61.2*; FMDV inh: 62.7%

Results for CCNC(=S)N/N=C(\C)c1cc2ccccc2o1 ?
Shiga inhibitor: 10.4; Sm TGR block: -3.8%; CHX counter: 18.4*; FMDV inh: 11.7%

What do the screens show for `CN(C)CCCOc1c2ccccc2n(Cc2ccccc2)[n+]1[O-]`?
Shiga inhibitor: -11.9; CHX counter: -3.0

Results for O=C(CC1N=C2c3ccccc3N=C(SCc3ccccc3Cl)N2C1=O)NCc1cccs1 (stereo not drawn) ?
Sm TGR block: 9.0%; FMDV inh: -2.8%

Results for CCOC(=O)[C@]12Cc3cc(C)ccc3[C@H]1N(C1CCCCC1)C(=O)c1cc(OC)ccc12 ?
FMDV inh: 3.55µM*

How did Cc1c(CCC(=O)NCCc2ccc(Cl)cc2)c(=O)oc2c(C)c(O)ccc12 do in these assays?
Sm TGR block: 0.2%; FMDV inh: -20.7%

What do the screens show for `COc1cccc(C(=O)O/N=C(\N)c2ccc(C)cc2)c1`?
Shiga inhibitor: 83.4*; Sm TGR block: 2.0%; CHX counter: 57.1*; FMDV inh: 36.4%

How did Cc1ccc(Nc2ncnc3sccc23)c(C)c1 do in these assays?
Shiga inhibitor: 62.1*; Sm TGR block: 5.6%; CHX counter: 15.0*; FMDV inh: 14.8%

Results for NC(=O)Cn1c(=O)n(Cc2ccco2)c(=O)c2c3c(sc21)CCCCC3 ?
Shiga inhibitor: 11.2; Sm TGR block: 7.08µM*; CHX counter: -2.3; FMDV inh: -22.7%

What do the screens show for `CCCC(=O)c1ccc(N2CCN(S(=O)(=O)c3ccccc3)CC2)c(F)c1`?
Shiga inhibitor: -5.2; Sm TGR block: 3.2%; CHX counter: 1.1; FMDV inh: -28.1%

How did O=C(c1cc(-c2ccccc2)on1)N1CCN(c2ccccc2)CC1 do in these assays?
Shiga inhibitor: -2.9; Sm TGR block: -2.9%; CHX counter: 2.0; FMDV inh: -1.5%

What do the screens show for `COC(=O)c1ccc(NC(=O)N2CCc3c([nH]c4ccccc34)C2c2ccc(C)cc2)cc1` (stereo not drawn)?
Sm TGR block: -7.3%; FMDV inh: -21.4%

Results for CC(=O)c1ccc(-c2cccc(C3C4C=CCCC4(C)C(=O)N3Cc3ccccc3)c2)cc1 (stereo not drawn) ?
Shiga inhibitor: -4.6; CHX counter: 14.4

What do the screens show for `Cc1ccc(C(=O)Nc2cccc(-c3cnc4ccccc4n3)c2)cc1`?
Shiga inhibitor: -2.8; Sm TGR block: -11.3%; CHX counter: 12.0

Results for CC[C@H](C)[C@H](NC(=O)[C@H](CCC(=O)O)NC(=O)[C@@H](N)CO)C(=O)N[C@@H](CCC(N)=O)C(=O)N[C@@H](CC(C)C)C(=O)N[C@@H](CCSC)C(=O)N[C@@H](Cc1cnc[nH]1)C(=O)N[C@@H](CC(N)=O)C(=O)N[C@@H](CC(C)C)C(=O)NCC(=O)N[C@@H](CCCCN)C(=O)N[C@@H](Cc1cnc[nH]1)C(=O)N[C@@H](CC(C)C)C(=O)N[C@@H](CC(N)=O)C(=O)N[C@@H](CO)C(=O)N[C@@H](CCSC)C(=O)N[C@@H](CCC(=O)O)C(=O)N[C@@H](CCCNC(=N)N)C(=O)N[C@H](C(=O)N[C@@H](CCC(=O)O)C(=O)N[C@@H](Cc1c[nH]c2ccccc12)C(=O)N[C@@H](CC(C)C)C(=O)N[C@@H](CCCNC(=N)N)C(=O)N[C@@H](CCCCN)C(=O)N[C@@H](CCCCN)C(=O)N[C@@H](CC(C)C)C(=O)N[C@@H](CCC(N)=O)C(=O)N[C@@H](CC(=O)O)C(=O)N[C@H](C(=O)N[C@@H](Cc1cnc[nH]1)C(=O)N[C@@H](CC(N)=O)C(=O)N[C@@H](Cc1ccccc1)C(=O)O)C(C)C)C(C)C ?
Shiga inhibitor: -4.9; CHX counter: -8.4

What do the screens show for `Cn1cccc1C(=O)N/N=C/c1c(Cl)cccc1Cl`?
Shiga inhibitor: 60.6*; Sm TGR block: 7.9%; CHX counter: 63.2*; FMDV inh: 51.1%

How did COc1ccc(C(C)=O)cc1CC(C(=O)c1ccc(C)cc1)N(C)C (stereo not drawn) do in these assays?
Shiga inhibitor: -3.0; Sm TGR block: -11.0%; CHX counter: -3.0; FMDV inh: -18.6%

What do the screens show for `O=C(NCCc1csc(-c2cccnc2)n1)c1cccc(C(F)(F)F)c1`?
Sm TGR block: -6.7%; FMDV inh: inconclusive

Results for O=C(Nc1ccc(N2CCCCC2)cc1)c1ccccc1 ?
Shiga inhibitor: 88.4*; Sm TGR block: 3.7%; CHX counter: 22.5

Results for COc1ccc(C(=O)NC(=S)NC2CCSC2=O)cc1 (stereo not drawn) ?
Shiga inhibitor: 27.0*; Sm TGR block: -34.6%; CHX counter: 13.8; FMDV inh: 18.8%

How did CCOc1ccc(C2=Cc3cc(OC)c(OC)cc3C(=C(Cl)Cl)O2)cc1 do in these assays?
Shiga inhibitor: -11.3; Sm TGR block: 35.5µM*; CHX counter: 6.1

Results for Cc1ccc(NC(=O)/C=C/c2ccc(Cl)cc2)c(Br)c1 ?
Sm TGR block: 2.0%; FMDV inh: 2.6%

How did CCn1c(SCC(=O)NCc2ccco2)nnc1-c1cccs1 do in these assays?
Shiga inhibitor: 14.6; Sm TGR block: 10µM*; CHX counter: 12.2; FMDV inh: -7.1%

Results for C=C(C)CSc1nncn1/N=C/c1ccc(OC)cc1 ?
Shiga inhibitor: 140.5*; Sm TGR block: -7.8%; CHX counter: 55.2*; FMDV inh: 54.6%

What do the screens show for `CCCC(=O)Nc1ccc(N2CCCCC2)cc1`?
Shiga inhibitor: 110.5*; Sm TGR block: -22.5%; CHX counter: 25.1*; FMDV inh: 32.8%

How did Cc1sc2ncn(CC(=O)Nc3cccc(C(F)(F)F)c3)c(=O)c2c1S(=O)(=O)N1CCC(C)CC1 do in these assays?
Sm TGR block: 2.0%; FMDV inh: 3.0%

How did CC(C)(C)c1ccc(C(=O)Nc2ccc(NC(=O)c3ccc(Cl)c(Cl)c3)cc2)cc1 do in these assays?
Sm TGR block: 1.8%; FMDV inh: -3.9%

Results for CC1=C(C(=O)Nc2ccccc2)C(c2ccccc2[N+](=O)[O-])NC(=O)N1 (stereo not drawn) ?
Shiga inhibitor: 37.2; Sm TGR block: -33.4%; CHX counter: 16.7*; FMDV inh: 5.3%

How did COc1cc(/C=C(/C(=O)c2cccs2)c2nc3ccccc3[nH]2)ccc1O do in these assays?
Shiga inhibitor: 110.8*; Sm TGR block: -27.8%; CHX counter: 65.7*; FMDV inh: 25.1µM*

Results for CN(C)C(Cc1ccccc1)C(=O)c1cccs1 (stereo not drawn) ?
Shiga inhibitor: 39.4; Sm TGR block: -33.7%; CHX counter: 13.1*

Results for CN1CCN(c2nc(-c3cccs3)cs2)CC1 ?
Shiga inhibitor: 61.2; Sm TGR block: -12.2%; CHX counter: 27.1*; FMDV inh: 49.3%
